In all, about 69,000 compounds went through this assay and about 8,600 (12%) showed an effect of 50% or more. The full list was thinned out, with strong results kept by preference.
The compounds below were run on Plasmodium berghei (assay: Screen against P. berghei liver stage (PbLuc), transformed with Luciferase, at 10uM). Conditions: tested at 10 uM.
Assay type: functional, HepG2

Row | SMILES | INHIBITION [%]
1 | Cc1nn(C)c(C)c1NC(=O)CCn1ncc2ccc(Cl)cc21 | -14.7
2 | CN(C)c1cccc(C(=O)N2C[C@@H]3CC[C@H]2CN(C(=O)C2CCC2)C3)c1 | 50.3
3 | NC(=O)c1cc2c(nc1N)CCN(C(=O)C1CCCCC1)C2 | 62.9
4 | CN(C)C[C@H]1OC[C@@H]2CCN(S(=O)(=O)c3ccccc3)C[C@@H]21 | 26.7
5 | CCOc1ccc(C(C)NC(=O)N2CCC(C(N)=O)CC2)cc1OC (stereo not given) | 47.4
6 | COC(=O)CC1CCN(C(=O)c2ccccc2-n2nnnc2C)CC1 | 9.57
7 | CN1CCCN(c2nccc(-c3cncnc3C3CCCCC3)n2)CC1 | 50.1
8 | COc1ccc(CNCC(C)Oc2ccccn2)cc1Br (stereo not given) | -33.2
9 | CC(C)CCN1C2(CCN(c3ncccn3)C2)c2ccccc2S1(=O)=O (stereo not given) | 13.5
10 | CCCS(=O)(=O)NCc1cccnc1OCC | -1.53
11 | COc1cc(CNc2cnn(C(C)(C)C)c(=O)c2Cl)ccn1 | 70.6
12 | CN(Cc1ccc([S+](C)[O-])cc1)c1ccccn1 (stereo not given) | 40.5
13 | c1cc(CNCC2OCCc3cn(CC4CCOCC4)nc32)ccn1 (stereo not given) | 19.9
14 | NC(=O)C1CCN(Cc2csc(-c3ncccn3)n2)CC1 | 55.05
15 | Cc1c(C(=O)NC(C)C(C)C)nnn1-c1cccc2c1CCN(C)C2 (stereo not given) | 11.8
16 | C[C@@H]1CN(c2nc3c(cc2C(N)=O)CCC3)C[C@]1(C)O | -13.8
17 | Cc1nsc(N2CCN(CC(=O)NCc3ccc(F)cc3)CC2)n1 | 40.9
18 | COc1cccc([C@H]2CN(C(=O)c3noc4c3CCCC4)C[C@@H]2N)c1 | 31.4
19 | Cc1cc(N(C)C)nc(N2CCn3c(nnc3C3CC3)C2)n1 | 21.2
20 | COc1ccc(CCCC(=O)N2C[C@H](C3CC3)[C@@H](N(C)C)C2)cc1 | 6.28
21 | FC1(F)CCN(Cc2ccncc2)CC12CCN(Cc1ccccn1)C2 (stereo not given) | 48.9
22 | CCOC(=O)c1sc(NC(=O)CN2C(=O)CCC2=O)c(C#N)c1C | 32.2
23 | CCc1nsc(N2CCCN(CC(=O)N(C)C3CC3)CC2)n1 | 39.3
24 | CNC(=O)c1cc2c(nc1N(C)C)CCN(S(=O)(=O)CC(C)C)CC2 | -22.8

Row | SMILES | INHIBITION [%]
25 | Cn1nc(COCC2CC2)c2c1CN(C(=O)c1ccno1)CC2 | 8.85
26 | O=C1CC(c2cccs2)Cc2[nH]c(=O)ccc21 (stereo not given) | -32.1
27 | COCC(=O)N1CCCC1c1cccc(Cc2ccccc2F)n1 (stereo not given) | 24.4
28 | COCCN1CCOCC12CCN(C(=O)c1ccncc1)CC2 | 47.4
29 | O=C(c1cc(Cn2ccc3ccccc32)[nH]n1)N1CCCCC1CO (stereo not given) | 13
30 | O=C1CCCN1Cc1ccc(C(=O)N2CCCC2c2cccs2)cc1 (stereo not given) | 4.52
31 | COc1ccc(-c2nc(C)cc(SCC(N)=O)n2)cc1 | 85.5
32 | COc1ccccc1CNC(=O)c1[nH]ncc1Cl | 46.6
33 | CC(C)(C)NC(=O)CN1CCCNCC1 | 74.9
34 | CN1CCN(Cc2ccc(-c3ccc(C(N)=O)cc3)nc2)CC1 | 24.2
35 | CC(=O)Nc1nc(C2CCN(C(=O)c3ccncc3)CC2)cs1 | -9.27
36 | CC(=O)N1CCN(C(=O)C2SCCc3sccc32)CC1 (stereo not given) | 8.47
37 | COC(=O)CCN1CCCC1c1cccc2c1OCCO2 (stereo not given) | 15.9
38 | CC(C)c1ncc(CN2CCOC(C(=O)Nc3ccccc3)C2)cn1 (stereo not given) | 6.32
39 | COc1cccc(CC(=O)N2CCCN(c3ccnc(C)c3)CC2)c1 | -1.25
40 | Cn1cc(S(=O)(=O)NC(=O)C2(c3cccc(Cl)c3)CC2)cn1 | -6.94
41 | Cc1ccc(C2CSCCN2CCS(C)(=O)=O)cc1 (stereo not given) | 34
42 | O=C(NCCCN1CCc2ccccc2C1)c1ccccc1Br | 5.03
43 | CCn1cnnc1CNC(=O)c1cc(Cl)ccc1F | 56.4
44 | NC(=O)C1=NC2=NS(=O)(=O)c3ccccc3N2N1Cc1ccccc1Cl | 30.8
45 | Cc1ccc(N2CCC3(CCN(C(=O)c4ccnnc4)CC3)CC2)nn1 | -6.21
46 | CC(C)c1ccc(OCCC(=O)N2CCC(C(N)=O)CC2)cc1 | 32.2
47 | Cc1cc(C(F)(F)F)nc(CNc2cc(C)nc3cc(C)nn23)n1 | 43.2
48 | c1cc(CN2CCC3(CCOCC3COCC3CC3)CC2)ccn1 (stereo not given) | -20.8

Row | SMILES | INHIBITION [%]
49 | O=C1N[C@H]2OCCC[C@H]2[C@H](c2ccccc2)N1 | 52.2
50 | Fc1ccc(N2CCOC(Cc3cccnc3)C2)cc1 (stereo not given) | 7.52
51 | Cc1cccc(C(=O)N2CCn3cc(CN4CCCCC4)nc3C2)n1 | 49.7
52 | COc1ccc(C(=O)N2CCOCC2c2ccc(C)o2)cc1 (stereo not given) | 68
53 | O=C(c1cnccn1)N1CCN(Cc2cscn2)CC1 | 25.85
54 | O=C(c1ccc(-n2cccc2)c(F)c1)N1CCCN2CCCC2C1 (stereo not given) | -33.9
55 | COC(=O)CC1c2cccnc2C(=O)N1Cc1ccccc1 (stereo not given) | 36.6
56 | Cc1ccc(NC(=O)C2CSCN2C(=O)c2cnsn2)c(C)c1 (stereo not given) | -50.6
57 | Cc1cccc(CN2C(=O)C[C@H]3[C@@H]2CCN3CC2CC2)n1 | -14.3
58 | CCN1CCCC1CN(Cc1ccon1)CC1CCN(CCOC)CC1 (stereo not given) | 81.2
59 | Cn1cc(C(=O)N2CCCC2c2noc(C3CC3)n2)c2ccccc21 (stereo not given) | 19.2
60 | O=C(NCCO)C1(Cc2ccccc2-c2ccncc2)CCOCC1 | -17.7
61 | CC(=O)Nc1ccc(-c2cn(CCn3c(C)cc(C)nc3=O)nn2)cc1 | -31.1
62 | CCC(=O)N1CCC2(CC1)CN(CCO)Cc1ccccc12 | -16.2
63 | Cc1csc2nc3n(c(=O)c12)CCN(Cc1c[nH]cn1)CC3 | 17.1
64 | Cc1nc(C)n(CC2CCCCN2Cc2cnc(C)s2)n1 (stereo not given) | 30.6
65 | CCN(C)C(=O)c1coc(COc2ccccc2)n1 | -8.47
66 | Cc1[nH]c2cc(C3CCCCN3C(=O)C3CC3)nn2c(=O)c1C (stereo not given) | -3.02
67 | Cc1cccc(C)c1OCCNC(=O)NC(C)c1nncn1C (stereo not given) | 50.4
68 | O=C1N(CC2CC2)CCC12CCN(Cc1ccoc1)CC2 | 11.2
69 | O=c1[nH]c2cn(-c3ccc(Br)cc3)c(=O)n2[nH]1 | 31.6
70 | Cc1nnc(C2CCN(C(=O)c3ccc4[nH]ccc4c3)CC2)s1 | -5.64

Reference: ChEMBL document CHEMBL4513216, “Probing the Open Global Health Chemical Diversity Library for Multistage-Active Starting Points for Next-Generation Antimalarials” (ACS Infect Dis, 2020)
